# Assay outcomes as filed in PubChem BioAssay.
# Compounds with a hit are over-represented: about 1.9% of the library has one in this group of screens.
# H9c2 protect: protects H9c2 cardiomyocytes from peroxide injury; H2O2 injury protection, ATPLite, 2 h; protection from H2O2 cell death, % at 20 µM; 360,000 tested, 0.63% active; AID 588492;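 active = compounds giving at least 50% protection of heart cells from peroxide-induced death in the single-dose screen, raw or plate-pattern-corrected value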;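 also: 0% = DMSO wells with peroxide and 100% = DMSO wells without peroxide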
# PP5 primary: inhibitors of human protein phosphatase 5 (PP5) | P53041 | purified PP5c, OMFP substrate fluorescence | inhibition, % at 6.7 µM | 320,000 tested, 0.18% active | AID 1987;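 active = inhibition above the campaign's mean inhibition across all tested compounds plus 3 SD, cut at about 9.5% in these data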;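 also: 0% = DMSO only and 100% = 100 µM cantharidin control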
# ATG4B inhibitor: blocks human ATG4B protease cleavage of LC3 substrate. ATG4B cleavage of LC3-PLA2, NBD-HPC fluorescence, 1 h. inhibition, % at 8.33 µM. AID 504462. Q9Y4P1. 340,000 tested, 0.51% active; in the data active = inhibition above about 40%
# Target sequence (Q9Y4P1 whole entry, looked up): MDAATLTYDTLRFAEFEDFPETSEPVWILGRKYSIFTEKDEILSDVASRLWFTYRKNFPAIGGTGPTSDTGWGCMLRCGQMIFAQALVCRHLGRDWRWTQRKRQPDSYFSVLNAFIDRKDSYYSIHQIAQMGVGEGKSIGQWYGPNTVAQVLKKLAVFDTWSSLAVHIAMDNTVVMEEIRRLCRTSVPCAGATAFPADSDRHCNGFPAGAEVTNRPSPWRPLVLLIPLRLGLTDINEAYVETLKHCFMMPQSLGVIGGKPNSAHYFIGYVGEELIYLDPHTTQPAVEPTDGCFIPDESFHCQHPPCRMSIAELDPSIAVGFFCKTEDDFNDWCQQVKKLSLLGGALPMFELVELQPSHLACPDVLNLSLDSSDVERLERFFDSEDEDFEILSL
# PP1 counter: blocks human PP1-alpha phosphatase, a PP5 counter-screen. purified PP1alpha, OMFP fluorescence. inhibition, % at 6.7 µM. 320,000 tested, 0.9% active. AID 2235. P62136;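 active = inhibition above the mean inhibition of all tested compounds plus 3 SD, computed separately for each screening campaign, cut at about 15% in these data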
# Numbers without * were called inactive; · = no result shown.
SMILES,H9c2 protect,PP5 primary,ATG4B inhibitor,PP1 counter
c1cc2[nH]snc2c2nc(C3CC3)nc12,86*,0,-9,4
COC(=O)c1cccc(S(=O)(=O)N(Cc2ccco2)Cc2cc3cc(OC)ccc3[nH]c2=O)c1,78*,4,-14,1
COC/C=C/C1=CC2=CC(=O)C(C)(OC(=O)c3cnc4ccccc4n3)C(=O)C2=CN1c1ccc(CO)cc1 (centres undefined),·,-2,·,20*
O=C(O)c1ccc(N=Cc2c(O)ccc3oc4c(c23)CCCC4)cc1,62*,3,4,0
Nc1cccc2c(O)cccc12,-12,0,-8,-2
Cc1ccccc1C(C(=O)NCc1ccccc1)N(Cc1ccco1)C(=O)c1ccccn1 (centres undefined),51*,6,-5,-1
COc1ccc(CNC(=O)CSc2nc3ccccc3n2C(C)=O)cc1,3,1,1,1
CCc1nnc(NC(=O)c2ccc(S(=O)(=O)N(C)c3ccccc3)cc2)o1,18,3,10,16*
COc1cc2c(cc1OC)CN(CC(=O)Nc1ccccc1C#N)CC2,74*,0,-3,-2
Cc1ccc(S(=O)(=O)/N=C2/NC(=O)/C(=C/c3ccc(Br)o3)S2)cc1,-4,3,39,10
O=C(CNC(=O)c1[nH]cnc1C(=O)N[C@@H](Cc1ccccc1)C(=O)OCc1ccccc1)OCc1ccccc1,10,4,-19,7
COCCn1ccc2c(OCC(=O)Nc3ccccc3OC)cccc2c1=O,54*,1,-24,-3
O=C(CCCN1C(=O)/C(=C/c2ccccc2Cl)SC1=S)NNC(=O)c1ccccc1Cl,-8,4,25,17*
O=C(c1ccccc1)c1ccc2nc(N3CCN(C(=O)c4ccco4)CC3)c3nncn3c2c1,84*,5,-15,14
CCC1=NN2C(=N)/C(=C\c3ccc(SCc4ccco4)o3)C(=O)N=C2S1,1,2,17,3
CC(C)(C)c1ccc(S(=O)(=O)NCC(=O)N2CCN(Cc3ccccc3)CC2)cc1,-6,1,-9,-1
CCOC(=O)c1ccc(NC(=O)CSC2=NN3CCCC(=O)N=C3S2)cc1,-4,-1,1,2
COc1ccc(CCNC(=O)C(C)n2nc(C)n3c(cc4occc43)c2=O)cc1OC (centres undefined),-5,2,-8,-4
O=C(CSc1nnc(Cc2cccs2)n1CCc1ccccc1)N1CCCc2ccccc21,67*,3,17,-3
O=S1(=O)NC(C2CC2c2ccccc2)CCO1 (centres undefined),1,-1,-6,0
COc1ccc([N+](=O)[O-])cc1NC(=O)c1ccc(CN(c2ccc(C)c(C)c2)S(C)(=O)=O)cc1,3,3,-9,1
Cc1ccc(NC(=O)COC(=O)C(CC(C)C)N2C(=O)C3CC=CCC3C2=O)c(C)c1 (centres undefined),-17,1,-7,2
CCOC(=O)N1CCN(c2nc3ccc(C(=O)c4ccccc4)cc3n3cnnc23)CC1,10,1,-3,-2
COc1cc(/C=C/c2nnc3c4ccccc4ncn23)cc(OC)c1OC,68*,6,2,-2
NC(=O)c1nsc(C(=O)N(Cc2ccco2)C(C(=O)NCc2ccc(F)cc2)c2ccc(O)cc2)c1N (centres undefined),54*,1,4,-3
SMILES,H9c2 protect,PP5 primary,ATG4B inhibitor,PP1 counter
COc1ccc2c(c1)c(CC(=O)Nc1nnc(C3CC3)s1)c(C)n2C(=O)c1ccc(Cl)cc1,19,2,0,15*
CC(=O)c1cccc(Nc2nc(-c3ccccc3)nc3ccccc23)c1,28,2,-12,0
Cc1cc(N/N=C/c2ccc(O)cc2O)nc(-n2nc(C)cc2C)n1,20,6,-13,16*
CC1(C)C2CCC1(CS(=O)(=O)NC(CC(=O)O)c1cccc(Br)c1)C(=O)C2 (centres undefined),0,1,-3,1
O=C(CCc1nc2ccccc2c(=O)[nH]1)NNC(=O)c1ccccc1Cl,56*,0,-4,-4
COc1ccc(-c2csc(NC(=O)CSc3nc4ccccc4c(=O)[nH]3)n2)cc1,-1,3,-11,17*
CCc1ccc(NC(=O)NNC(=O)c2cc3ccccc3cc2O)cc1,5,0,8,15*
O=C(NN=Cc1cccc([N+](=O)[O-])c1)c1cc(-c2cccnc2)nc2ccccc12,51*,·,5,·
CC(=O)NC(c1ccccc1)c1cc(Cl)c2cccnc2c1O (centres undefined),47,5,-4,14
O=c1[nH]c(C2CCCN(S(=O)(=O)c3ccccc3Cl)C2)nc2c1nnn2Cc1ccc2c(c1)OCCO2 (centres undefined),-1,2,9,16*
COc1ccccc1CNC(=O)CN1C(=O)NC2(CCOc3ccccc32)C1=O (centres undefined),2,·,-11,·
CCOc1cc(/C=N/NC(N)=O)ccc1OC(=O)c1ccc(C)cc1,·,5,·,0
Cc1sc2ncnc(N/N=C/c3ccccc3O)c2c1C,54*,5,-9,7
COc1cc(/C=C2\CC/C(=C\c3cc(OC)c(OC)c(OC)c3)C2=O)cc(OC)c1OC,29,4,-4,-1
COc1ccccc1NC(=O)c1cc2c(cc1Cl)N1CCCCCC1=NS2(=O)=O,-4,·,-6,·
O=C(CN1CCN(c2ccccc2F)CC1)c1ccc(O)c(O)c1,53*,·,3,·
COc1ccc(Nc2nc(C(=O)N3CCc4cc(OC)c(OC)cc4C3)cs2)cc1,74*,1,-17,-1
O=C(CCc1nc2ccccc2c(=O)[nH]1)OCc1nnc(-c2ccccc2)o1,75*,1,-2,-6
CN(C)c1ccc(C(=O)Nc2nnc(C3=COCCO3)o2)cc1,-7,1,-1,2
Fc1cccc2sc(Nc3nnc(-c4ccccc4)o3)nc12,-29,-3,5,-3
CCCCCC[n+]1c(-c2ccccc2)csc1Nc1ccccc1,-14,-1,-2,1
Cc1cc(C2CCCCC2)n(O)c(=O)c1,69*,-1,-4,0
N#Cc1c(N2CCSCC2)nsc1-c1ccccc1Cl,-8,·,-5,·
CCCn1c(N)c(N(CCOC)C(=O)COC(=O)CSc2cc(C)c3ccccc3n2)c(=O)[nH]c1=O,-2,0,1,-3
C=CCn1cnc2c(c1=O)c1nc3ccccc3nc1n2/N=C/c1cccc(OC)c1OC,74*,1,-41,6
SMILES,H9c2 protect,PP5 primary,ATG4B inhibitor,PP1 counter
Cc1[nH]nc2c1C(c1ccc(OC(=O)c3ccco3)cc1)C(C#N)=C(N)O2 (centres undefined),-1,1,54*,1
COc1cccc(/C=N/Nc2ncnc3scc(-c4ccccc4)c23)c1OC,60*,0,-11,-2
COc1ccccc1CNC(=O)CN(C)S(=O)(=O)c1cccc2cccnc12,3,1,0,0
C[C@@H]1CCCCO[C@@H](CN(C)C(=O)Cc2ccccc2)[C@@H](C)CN([C@H](C)CO)C(=O)c2cc(NC(=O)C3CCCCC3)ccc2O1,12,·,·,·
COc1ccc(C(=O)COC(=O)Cc2n[nH]c(=O)c3ccccc23)c(OC)c1,62*,-2,-3,-1
O=C(Cc1ccc(NC(=O)C2CCN(C(=O)C3CC3)CC2)cc1)Nc1cccc(C(=O)N2CCCCC2)c1,-8,·,-8,·
